Screening results as filed in PubChem.
In the library only some 4.3% were active in any assay of this set; here they are far more common.
GLP-1R inv ag = qHTS of GLP-1 Receptor Inverse Agonists (Inhibition Mode) | HEK293 GLP-1R CRE-luciferase, luminescence, 24 h; GLP-1R form is constitutively active | Potency, µM (doses to about 38.3 µM), actives largely listed as inhibitors | hit rate 1.6% among 410,000 | Glucagon-like peptide 1 receptor (Homo sapiens), P43220 | AID 624417, 2012; also: nearly all actives have a fitted effect of over 55% in size
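Cells are plated, allowed 12 hours at 37 deg C, then treated with compounds for 24 hr before luciferase detection reagent is added and luminescence is read after 12 min at room temperature. The HEK293 line carries constitutively active GLP-1R with a cAMP-responsive reporter.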
DRD3 agonist = qHTS of D3 Dopamine Receptor Agonist: qHTS. max activation, %. hit rate 0.58% among 410,000. D3R DiscoveRx beta-arrestin cells, luminescence, 90 min. D(3) dopamine receptor (Homo sapiens), P35462. AID 652048, 2013; in the data active = max activation above about 30%
Target sequence (P35462 whole entry, looked up): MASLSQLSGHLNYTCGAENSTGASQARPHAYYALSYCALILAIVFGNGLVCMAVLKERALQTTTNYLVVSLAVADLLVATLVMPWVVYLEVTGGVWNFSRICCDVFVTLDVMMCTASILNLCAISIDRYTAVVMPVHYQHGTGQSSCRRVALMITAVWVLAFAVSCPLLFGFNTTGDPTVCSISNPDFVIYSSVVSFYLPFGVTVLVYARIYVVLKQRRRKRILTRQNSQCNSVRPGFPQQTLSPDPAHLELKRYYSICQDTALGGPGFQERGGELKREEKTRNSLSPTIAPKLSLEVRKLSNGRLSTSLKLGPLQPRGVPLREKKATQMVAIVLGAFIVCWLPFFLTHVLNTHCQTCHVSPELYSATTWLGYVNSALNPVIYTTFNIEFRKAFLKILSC
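Cells at 1500/well, incubated overnight, then treated with pinned compounds (dopamine as control) for 90 min at 37 degrees C. DiscoveRx reagent added for 30 - 60 minutes at room temperature; luminescence read.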
D3 antag = qHTS of D3 Dopamine Receptor Antagonist: qHTS. D(3) dopamine receptor (Homo sapiens), P35462. D3R cells, DiscoveRx beta-arrestin luminescence, antagonist mode; hits give low values. max response, negative = inhibition, %. hit rate 2.5% among 360,000; in the data active = max response below about -50%; inconclusive = no clear call, values can overlap the other calls
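Cells expressing the human receptor were seeded at 1500 cells/well, incubated overnight at 37 degrees C in 5% CO2, then exposed to library compounds with dopamine controls for 90 minutes at 37 degrees C before luminescent detection.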
GLP1R ag = qHTS of GLP-1 Receptor Agonists | Glucagon-like peptide 1 receptor (Homo sapiens), P43220 | HEK293 GLP-1R CRE-luciferase, luminescence, 4-6 h; cells express a hypersensitive GLP-1R form | Potency, µM (top dose mostly 45.6 µM), actives largely listed as activators | hit rate 0.007% among 380,000
Of the large screens only hits and unclear results are named; the others gave an inactive call. Unless noted, calls follow the shape of the dose curve; as a rule, active = well fitted curve in the direction sought with a large enough effect; inconclusive = small, poorly fitted or top-dose-only effect, or another doubt; inactive = no such curve, though single readings can be large; an effect the other way counts as inactive or inconclusive.

CSCC[C@H](N)C(=O)N1CCC(C(=O)N[C@@H](C)C(=O)NCc2ccc(F)cc2)CC1	DRD3 agonist 31.3
CC1(Cc2cccc(C#N)c2)C(=O)Nc2c(Cl)cccc21 (stereo not given)	DRD3 agonist 48
O=C(c1ccco1)N1CCN(CC(O)COc2ccc3oc4ccccc4c3c2)CC1 (stereo not given)	DRD3 agonist 41
OCCC1CN(C2CCN(c3ccccc3F)CC2)CCN1Cc1ccccc1 (stereo not given)	D3 antag -103
O=C(NCCN1C(=O)S/C(=C\c2ccccc2Cl)C1=O)C1=COCCO1	none
COc1ccc(-n2c(C)cc(C(=O)Cn3c(NCCO)nc4ccccc43)c2C)cc1	GLP-1R inv ag 10µM
CCC(=O)c1ccc(OCC(O)CN2CCN(C(c3ccccc3)c3ccccc3)CC2)cc1 (stereo not given)	D3 antag -88
Cc1ccccc1NC(=O)CSc1nc2ccc(NC(=O)CCc3ccccc3)cc2s1	none (no result: D3 antag, GLP1R ag)
CCCCCNC(=O)C(CCc1ccccc1)n1c(=O)c(-c2cc3ccccc3[nH]2)nc2ccccc21 (stereo not given)	GLP-1R inv ag 3.5µM (no result: GLP1R ag)
CCCCC(=O)N(C)c1c(CC)nc2c(OCC3CCCCC3)cccn12	GLP-1R inv ag inconclusive
O=C(CCn1c(=O)[nH]c2ccccc2c1=O)N1CCN(c2cccc(C(F)(F)F)c2)CC1	GLP-1R inv ag inconclusive
COCn1c(-c2ccc(OC)cc2)nc2ccccc21	GLP-1R inv ag inconclusive
Cc1ccc(-c2cc(=O)c3cc(C)ccc3[nH]2)cc1	GLP-1R inv ag 3.2µM
CCN(CC)CCNc1ccnc2cc(Cl)ccc12	D3 antag -80
N#C/C(=C\c1cc([N+](=O)[O-])c(N2CCOCC2)cc1N1CCOCC1)c1nc2ccccc2[nH]1	D3 antag -79.1
COc1ccc(C(CNC(=O)c2oc3ccc(C)cc3c2C)N2CCOCC2)cc1 (stereo not given)	none (no result: D3 antag, GLP1R ag)
O=C(CSc1nc2ccccc2nc1N1CCOCC1)N1CCN(c2ccccc2)CC1	GLP-1R inv ag inconclusive
Cc1cccc(C)c1-n1ncc(C(=O)NCCCN2CCC(C)CC2)c1C1CCN(C(=O)OC(C)(C)C)CC1	none (no result: D3 antag, GLP1R ag)
O=C(CSc1nc2ccccc2c(=O)[nH]1)c1ccccc1	none
Cn1cc(S(C)=O)c(=O)c2ccc(F)cc21 (stereo not given)	none (no result: GLP-1R inv ag, D3 antag)
OCC(O)COc1ccc(Cl)cc1 (stereo not given)	none (no result: GLP-1R inv ag, D3 antag)
CSc1cccc(CN2CCN(Cc3ccccc3)C(CCO)C2)c1 (stereo not given)	D3 antag -54
COc1ccc(-c2nc3ccccc3o2)cc1NC(=O)c1ccc(-c2cccc(Cl)c2C)o1	none (no result: D3 antag, GLP1R ag)
COc1cccc(OCC(O)CN2CCN(c3ccc(Cl)cc3)CC2)c1 (stereo not given)	GLP-1R inv ag 10µM
COc1ccccc1/C(C)=N/NC(=S)NCc1ccccc1	GLP-1R inv ag 2.5µM
C=Cc1ccc(CC2(C)C(=O)Nc3c(Cl)cccc32)cc1 (stereo not given)	GLP-1R inv ag inconclusive, D3 antag -67
CCOc1ccc(CN2CCN(Cc3ccc4c(c3)c3ccccc3n4CC)CC2)cc1	GLP-1R inv ag 6.3µM (no result: D3 antag, GLP1R ag)
O=C(/C=C/c1ccc2c(c1)OCO2)Nc1cccnc1	GLP-1R inv ag 10µM
CCc1cccc(NC(=O)C(CC(C)C)NS(=O)(=O)c2ccc3c(c2)oc(=O)n3C)c1 (stereo not given)	GLP-1R inv ag inconclusive (no result: D3 antag, GLP1R ag)
C1=C[C@@H]2CCN(Cc3ccccc3)Cc3cccc(c32)C1	D3 antag inconclusive
Cc1ccc(S(=O)(=O)N2[C@@H](c3ccc(Br)cc3)C(C(=O)O)=CC[C@H]2c2ccc(Cl)cc2)cc1	GLP-1R inv ag 11µM
Cc1ccc(NC(=O)C2CCCN(c3ncnc4onc(C)c34)C2)cc1Cl (stereo not given)	none (no result: D3 antag, GLP1R ag)
CCCC(=O)OC(C(=O)Nc1cc(C(F)(F)F)ccc1Cl)c1ccccc1 (stereo not given)	GLP-1R inv ag inconclusive
CC(C)(C)C1CCc2c(C(=O)NNC(=O)/C=C/C(=O)O)csc2C1 (stereo not given)	none
Cc1ccc(Cl)cc1N1CCN(C(=O)Cc2c(C(=O)O)c(C)cn2C)CC1	none (no result: D3 antag, GLP1R ag)
Cc1nc(N2CCN(Cc3ccccc3)CC2)nc2c1CCC2	GLP-1R inv ag inconclusive, D3 antag -67.2
OC(CNCC1COc2ccccc2O1)COc1ccc(Cl)cc1 (stereo not given)	GLP-1R inv ag inconclusive, D3 antag -80.3
COc1ccc2c(CNCc3ccco3)c(C(=O)O)n(Cc3cccc(F)c3)c2c1	none (no result: D3 antag, GLP1R ag)
CN(C)CC1CCCCC1OC(=O)c1ccc(Cl)cc1 (stereo not given)	none
CC(=O)c1cccc(-c2ccc3c(=O)[nH]c(Nc4ccccc4)cc3c2)c1	DRD3 agonist 30.6
N#Cc1ccc(/C=C/C(=O)c2ccccc2)cc1	D3 antag -70
CC12CCC(C(=O)n3c1nc1ccccc13)C2(C)C (stereo not given)	GLP-1R inv ag 1.6µM
O=C1c2ccc3c4c(ccc(c24)C(=O)N1c1cccc(O)c1)CC3	none
Cc1cccc(OCC(=O)N/N=C/c2cccn2C)c1	none
COc1cc(-c2ccc3c(=O)c4ccccc4n(C)c3c2)cc(OC)c1OC	DRD3 agonist 68.1
CCN(c1ccccc1)S(=O)(=O)c1ccc(C(=O)N(CCCN(C)C)c2nc3cc4c(cc3s2)OCO4)cc1	GLP-1R inv ag 3.55µM
COc1cc(-c2c(C#N)c(N)nc3c2c(C)nn3-c2ccc(C)c(C)c2)cc(OC)c1OC	DRD3 agonist 60.0
COc1ccc(S(=O)(=O)N2CCOCC2)cc1C(=O)Nc1ccc(N2CCCCCC2)cc1	GLP-1R inv ag 10µM
COC(=O)c1cc(OC)c(OC)cc1NC(=O)c1ccccc1C	none
CCOC(=O)c1cnc(-n2nc(C)cc2C)nc1NC(C)c1ccccc1 (stereo not given)	GLP-1R inv ag 2.5µM, D3 antag -59
Cc1ccc(S(=O)(=O)N2[C@@H](c3ccccc3)C(C(=O)O)=CC[C@H]2c2ccc(Cl)c(Cl)c2)cc1	GLP-1R inv ag inconclusive
Cc1ccc(C(=O)C2CCN(CC(=O)NC3CCCC3)CC2)cc1	GLP-1R inv ag inconclusive
Cc1c(Cl)ccc2sc(N3CCN(C(=O)CS(=O)(=O)c4ccccc4)CC3)nc12	GLP-1R inv ag inconclusive (no result: D3 antag, GLP1R ag)
COc1cc(C(=O)N(Cc2ccccc2)c2cccc(C)c2)ccc1OC(F)F	GLP-1R inv ag 11µM
